# High-throughput results deposited in PubChem by several laboratories.
# SMARCA2 activ: SMARCA2 function activation, primary screen. actives 1% (n = 370,000). AID 652017. MG213 cells, MMTV-luciferase reporter, dexamethasone, overnight. activation, % at 9.1 µM; in the data active means activation above about 7.8%;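 further: 0% = vehicle wells and 100% = reference activator wells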
# JMJD2C inh: human JMJD2C demethylase inhibition | GST-JMJD2C(1-420) H3K9me3 demethylation, DELFIA europium | Q9H3R0 | inhibition, % at 2.35 µM | actives 0.069% (n = 330,000);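 active means more than half of a compound's replicate wells show inhibition beyond 50%, single wells judged on their own value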;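 further: signal counts dimethyl H3K9 product captured on neutravidin plate; 0% = median of DMSO wells and 100% = 0.3 times that DMSO median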
# Target sequence (Q9H3R0 1-420 limits assumed): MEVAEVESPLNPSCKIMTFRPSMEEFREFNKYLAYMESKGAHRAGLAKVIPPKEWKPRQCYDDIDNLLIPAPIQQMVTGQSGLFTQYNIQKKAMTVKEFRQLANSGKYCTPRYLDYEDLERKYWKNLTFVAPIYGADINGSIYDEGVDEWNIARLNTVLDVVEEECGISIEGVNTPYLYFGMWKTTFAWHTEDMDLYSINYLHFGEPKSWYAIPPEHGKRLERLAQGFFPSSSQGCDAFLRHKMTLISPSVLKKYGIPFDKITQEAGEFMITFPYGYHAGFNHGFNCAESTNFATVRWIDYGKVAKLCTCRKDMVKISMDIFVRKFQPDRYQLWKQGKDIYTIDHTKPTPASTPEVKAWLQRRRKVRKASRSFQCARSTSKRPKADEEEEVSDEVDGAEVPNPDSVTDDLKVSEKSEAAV
# Exocytosis inh: blocks lytic granule exocytosis; TALL-104 LAMP-1 surface exposure, flow cytometry; cells stimulated with thapsigargin and PMA; AID 651702; inhibition, % at 10 µM; actives 0.66% (n = 360,000);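 active means inhibition above about 55%, limit read from the data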
# beta cell repl: MIN6 beta-cell proliferation induction | MIN6 cells proliferation, ATPlite luminescence, 48 h; cells starved in 0.2% serum; 100% = growth in 10% serum | proliferation, % at 10 µM | actives 0.29% (n = 330,000);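 active means compounds whose signal lies at least 3.5 SD above the mean of all wells on their plate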;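 further: 0% = DMSO-treated cells in low-serum medium and 100% = 10% serum control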
# ALR inh: inhibitors of human sulfhydryl oxidase ALR; AID 485317; purified ALR, DTT oxidation, H2O2 HRP-luminol luminescence; actives 3.8% (n = 290,000); inhibition, % (no concentration beside the values); P55789;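 active means mean replicate inhibition above about 79%, with every replicate also reaching it, limit read from the data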
# M18AAP inhibitor: PfM18AAP enzyme inhibition | AID 1822 | actives 1.2% (n = 290,000) | inhibition, % at 7.35 µM | recombinant PfM18AAP, H-Glu-NHMec fluorogenic cleavage;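 active means inhibition above the campaign mean inhibition over all tested compounds plus 3 SD, cut at about 28% in these data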;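 further: 0% = plate median of test compound wells and 100% = 2 mM ZnCl2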
# SMARCA2 act conf: confirmation of SMARCA2 (BRM) function activators; shares compounds with SMARCA2 activ; MG213 cells, MMTV-luciferase with dexamethasone, luminescence, overnight; MG213 cells expressing E1A, Rb sequestered; DMSO wells 0%, reference activator 100%; activation, % at 9.1 µM; actives 30% (n = 3,500); AID 652260;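 active means activation above its plate's cutoff, the mean activation of tested wells plus 3 SD, cut at about 7.9% in these data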
# GAL4-VP16 Luc: GAL4-VP16 reporter activation counter-screen; shares compounds with SMARCA2 activ; HEK293 GAL4-VP16 pG5luc reporter, luciferase luminescence; scaled: DMSO wells 0%, SAHA wells 100%; activation, % at 9.1 µM; actives 41% (n = 3,500);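 active means activation above the solvent-only control well mean plus 3 SD, averaged across control plates, cut at about 5.2% in these data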
# Numbers without * were called inactive; ? = inconclusive; . = no result given. An excerpt weighted towards active compounds, which were near 5.4% of everything screened.
SMILES,SMARCA2 activ,JMJD2C inh,Exocytosis inh,beta cell repl,ALR inh,M18AAP inhibitor,SMARCA2 act conf,GAL4-VP16 Luc
O=C(NC(=S)Nc1ccccn1)c1ccco1,8.8*,1,-2,-5,?,6,12*,8.6*
CCc1nnc2n1N=C(c1ccc(-c3cc(Cl)ccc3Cl)o1)CS2,8.9*,5,6,-4,.,-15,1,2
COc1ccc(C(=O)c2ccc(OC)cc2OC)cc1,-3,0,-1,-2,3,0,.,.
O=C(Nc1ccc(Cl)cc1)Nc1cccc(C(=O)O)c1,7,19,1,-4,-4,4,.,.
CN=C1S/C(=C\c2ccc(O)c(OC)c2)C(=O)N1C,8.9*,-2,8,-2,75,.,7,14*
COc1c(C)cccc1C(=O)Nc1ccc(N2CCOCC2)c(Cl)c1,8.5*,-2,-1,-1,0,4,3,14*
CN(C)CCN(C(=O)/C=C/c1cccs1)c1nc2ccc(Br)cc2s1,1,0,33,-4,.,-7,.,.
COc1ccccc1C(=O)OCCc1ccccc1,11*,.,1,.,.,.,7,6.5*
CSc1ccc(C=NNC(=O)c2cc(-c3ccc(Cl)cc3)n[nH]2)cc1,4,.,.,.,.,.,.,.
O=C(CSc1ccc(-c2cccs2)nn1)N1CCCCCC1,13*,-17,-3,0,-3,-5,5,5.7*
CC1(C(=O)OCC(=O)NCc2ccc(Cl)cc2)CC1(Cl)Cl (stereo unspecified),8.6*,-1,-1,1,-3,.,-2,0
Cc1ccc2nc(SCC(=O)c3ccc(O)cc3O)[nH]c2c1,8.6*,-7,9,-2,4,11,6,10*
CCCCCCCCN1C(=O)[C@@H](CC(=O)NCCc2ccccc2OC)C[C@@]2(C(=O)OC)C1=C[C@H](C1CCCC1)O[C@@H]2C,-3,.,.,.,.,.,.,.
OCCCCCN=c1cc(-c2ccccc2)oc2ccc(Cl)cc12,13*,-4,-1,4,0,0,19*,1
C=CCn1c(-c2c(C)nc3cc(C)ccn23)n[nH]c1=S,9.1*,17,-3,0,41,20,-3,0
CCCC1CCC2(CCC(=O)N2CCOC)CC1 (stereo unspecified),-4,.,.,.,.,.,.,.
COC(=O)[C@]12C[C@H](CC(=O)NCc3ccccc3)C(=O)N(CCc3ccc(OC)c(OC)c3)C1=C[C@H](COCc1ccccc1)O[C@@H]2C,-4,.,.,.,.,.,.,.
c1cc2c3c(cccc3c1)C(N1CCCCCC1)=N2,0,10,2,-3,-35,7,.,.
O=C(Nc1ccc(Cl)cn1)c1ccc([N+](=O)[O-])o1,11*,-5,-2,.,.,-1,14*,4
Cc1cc(NC(=O)CSc2nc3cc(Cl)ccc3c(=O)n2CC(C)C)no1,.,18,.,-3,-19,-4,.,.
COc1cc(F)ccc1-c1csc(C(C)(O)c2ccc(F)c(F)c2)n1 (stereo unspecified),9.1*,.,5,.,.,.,-4,0
COc1cc(CNc2ncnc3c2ncn3[C@H]2CN(CCN3CCOCC3)C[C@@H](CO)O2)cc(OC)c1OC,-2,.,-10,.,.,.,.,.
CCCc1cc(-c2[nH]ncc2-c2ccc3c(c2)OCCCO3)c(O)cc1OC,-2,.,.,.,.,10,.,.
Cc1cnc(CN2CCc3c([nH]c4ccccc34)C2CC(C)C)[nH]1 (stereo unspecified),-2,-20,11,-4,28,1,.,.
O=C(CSc1nnc(-c2ccccc2)o1)Nc1ccccc1F,1,-6,-2,-5,.,3,.,.
CCn1c(C)cc(C(=O)COC(=O)c2cccnc2SC)c1C,11*,5,1,-2,0,.,8.0*,8.5*
COC(=O)c1nn(-c2ccc3c(c2)OCO3)cc1O,9.0*,-10,-1,-4,8,0,13*,11*
